High-throughput results: PubChem BioAssay, several laboratories
HSF1 inh – HSF1 inhibitors in luciferase reporter cells, primary screen, cell-based, NIH3T3, luminescence; NIH3T3-HGL HSE-luciferase, MG132-induced, luminescence 8 h; stronger effect = lower value; activity change, negative = inhibition, % at 7.5 µM (by protocol); hit rate 0.77% among 300,000; AID 2098, 2009;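 active = more than half of replicate wells show activity change below -50%, luminescence cut by over half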;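 note: luciferase reports HSF-1 transcriptional activity via heat shock element; 0% = median of DMSO wells and -100% = zero luminescence signal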
HSP90 refold inh – HSP90 inhibitors, primary screen, cell lysate, luminescence. hit rate 0.91% among 290,000. inhibition, % at 5.6 µM. Rabbit reticulocyte lysate, luciferase refolding luminescence, 3 h. Heat shock protein HSP 90 (rabbit reticulocyte lysate; luciferase refolding). AID 1789, 2009;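 active = inhibition above the screen-wide mean plus 3 SD, computed separately per campaign, cut at about 16% in these data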;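 note: 0% = DMSO wells and 100% = 60 µM geldanamycin wells; inhibitors lower the luminescence because luciferase stays unfolded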
HSF1 activator – HSF-1 activators, primary screen, NIH3T3-HGL cells, MG132 stress, luminescence, single point; activation, % at 9 µM; AID 504408, 2011; NIH3T3-HGL HSF-1 luciferase reporter, 8 h; 100% = twice DMSO control signal; hit rate 1.7% among 300,000;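 active = mean replicate activation of at least 50% with a set share of replicates each reaching 50%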;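 note: 0% = median of the neutral control wells and 100% = twice that signal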
TWEAK-Fn14 inh – inhibitors of TWEAK-Fn14 signaling, primary screen, luciferase reporter cells, uHTS. hit rate 2% among 360,000. TWEAK-stimulated Fn14 reporter cells, luciferase luminescence, 8 h. inhibition, % at 10 µM; in the data active = inhibition above about 50%
LMP1 NFkB inh – EBV LMP1-driven NF-kappaB luciferase reporter inhibitors, primary screen, cell-based, luminescence, single point; LMP1-induced NF-kappaB luciferase reporter cells; inhibition, % at 12.5 µM; hit rate 0.69% among 350,000; AID 504558, 2011; in the data active = inhibition above about 41%;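 note: 0% = neutral control wells and 100% = reference inhibitor control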
TROY signal inh – inhibitors of TROY-driven NF-kB signaling, primary screen, Q293 LMP1-TROYcd cells, NF-kB luciferase, uHTS. Q293 LMP1-TROYcd NF-kB luciferase reporter, 4 h. inhibition, % at 10 µM. hit rate 0.98% among 360,000;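 active = compounds whose plate-normalised and pattern-corrected inhibition of the luciferase reporter signal at the single screening dose is 50% or more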
Starred values were filed as active, the others as inactive. A selection: hits, their analogues and other compounds. The true share with any hit is near 4.7%.

For C[C@@H]1C[C@H]2[C@@H]3CCC4=CC(=O)C=C[C@]4(C)[C@@]3(F)[C@@H](O)C[C@]2(C)[C@@]1(O)C(=O)CO the results were HSF1 inh -53*, HSF1 activator -61, TWEAK-Fn14 inh -12, LMP1 NFkB inh 12 and TROY signal inh 27.
O=C(C1=C[C@@H](c2ccc(C(F)(F)F)cc2)C[C@@H](OCc2ccc(CO)cc2)O1)N1CCN(Cc2ccc3c(c2)OCO3)CC1 was read as HSF1 inh -11, HSP90 refold inh 7, HSF1 activator -6, TWEAK-Fn14 inh 36, LMP1 NFkB inh 1 and TROY signal inh -2.
`COc1ccc(-c2csc(NC(=O)c3ccccc3NS(=O)(=O)c3ccc(C)cc3)n2)cc1` gave HSF1 inh 5, HSP90 refold inh 0, HSF1 activator 0, TWEAK-Fn14 inh 93*, LMP1 NFkB inh 5 and TROY signal inh 70*.
Screening O=C(Nc1ccc(Nc2ccccc2)cc1)c1cccc(F)c1 returned HSF1 inh 41, HSP90 refold inh -9, HSF1 activator 67*, TWEAK-Fn14 inh -49, LMP1 NFkB inh -96 and TROY signal inh -29.
For COc1ccc(CNC(=O)c2cn(Cc3ccc(S(=O)(=O)N(C)C)cc3)c(=O)s2)cc1 the results were TWEAK-Fn14 inh 18 and TROY signal inh 15.
Screening CCCNC(=O)C1(C)CCN(C(=O)c2c(F)ccc(C)c2F)C1 (stereo not given) returned TWEAK-Fn14 inh 10 and TROY signal inh -1.
Screening O=C(O)c1cc2c(ncc3c(=O)n(-c4ccccc4)[nH]c32)s1 returned TWEAK-Fn14 inh -2 and TROY signal inh 2.
For CC(C)NC(=O)N(C)C[C@H]1OCc2cnnn2CCCC(=O)N([C@H](C)CO)C[C@H]1C the results were TWEAK-Fn14 inh 9, LMP1 NFkB inh 4 and TROY signal inh -2.
For Cc1noc(C)c1CSCC(=O)Nc1nc(-c2ccc(F)c(F)c2)cs1 the results were HSF1 inh 10, HSF1 activator 2, TWEAK-Fn14 inh 77*, LMP1 NFkB inh 26 and TROY signal inh 72*.
Screening CC(=O)N1CC2(CC(c3ccccc3C(F)(F)F)=NO2)CN1c1ccc(Cl)cc1 (stereo not given) returned TWEAK-Fn14 inh -2, LMP1 NFkB inh 8 and TROY signal inh -3.
For Cc1cccc(C)c1NC(=O)Nc1nc(C(N)c2ccccc2Cl)cs1 (stereo not given) the results were TWEAK-Fn14 inh -2 and TROY signal inh 9.
N#C/C(=C\c1coc2ccc(O)cc2c1=O)C(=O)Nc1nc2ccccc2s1 was read as HSF1 inh -34, HSP90 refold inh 14, HSF1 activator -36, TWEAK-Fn14 inh 73*, LMP1 NFkB inh -5 and TROY signal inh 52*.
Screening CNS(=O)(=O)c1cccc(C(=O)OCC(=O)NCCCc2ccccc2)c1 returned HSF1 inh 5, HSP90 refold inh -1, HSF1 activator 3, TWEAK-Fn14 inh 2, LMP1 NFkB inh -2 and TROY signal inh 0.
For Cc1ccc(-c2cnc3c(Cl)c(C)nn3c2)cc1 the results were HSF1 inh -2, HSP90 refold inh 6, HSF1 activator 21, TWEAK-Fn14 inh 75*, LMP1 NFkB inh 33 and TROY signal inh 10.
Screening Cc1c(C(=O)Nc2ccc(F)c(F)c2)oc2ccc(S(=O)(=O)N3CCCCC3)cc12 returned HSF1 inh -2, HSP90 refold inh 1, HSF1 activator 2, TWEAK-Fn14 inh 81*, LMP1 NFkB inh 17 and TROY signal inh 50.
`CS(=O)(=O)c1ccc(S(=O)CC(=O)OCc2ccccc2)c([N+](=O)[O-])c1` (stereo not given) gave HSF1 inh -94*, HSP90 refold inh -1, HSF1 activator -94, TWEAK-Fn14 inh 90*, LMP1 NFkB inh 49* and TROY signal inh 56*.
